Inconclusive results are not listed. The source made the active and inactive calls. Unless noted, calls come from the whole dose curve; as a rule, active = well fitted curve in either direction with a large enough effect (not every such curve was filed as active); inconclusive = small, poorly fitted or top-dose-only effect, or another doubt; inactive = flat fitted curve, though single readings scatter.
Legend:
[1] = target: Lysosomal acid glucosylceramidase (Homo sapiens) (UniProt P04062); assay: Glucocerebrosidase-p2 (AID 348; in the data active = potency below about 10 µM; note: potency is the fitted concentration of half-maximal effect); details: purified GBA, blue fluorogenic substrate, 40 min
Chain of Lysosomal acid glucosylceramidase (Homo sapiens) (P04062 whole entry, looked up): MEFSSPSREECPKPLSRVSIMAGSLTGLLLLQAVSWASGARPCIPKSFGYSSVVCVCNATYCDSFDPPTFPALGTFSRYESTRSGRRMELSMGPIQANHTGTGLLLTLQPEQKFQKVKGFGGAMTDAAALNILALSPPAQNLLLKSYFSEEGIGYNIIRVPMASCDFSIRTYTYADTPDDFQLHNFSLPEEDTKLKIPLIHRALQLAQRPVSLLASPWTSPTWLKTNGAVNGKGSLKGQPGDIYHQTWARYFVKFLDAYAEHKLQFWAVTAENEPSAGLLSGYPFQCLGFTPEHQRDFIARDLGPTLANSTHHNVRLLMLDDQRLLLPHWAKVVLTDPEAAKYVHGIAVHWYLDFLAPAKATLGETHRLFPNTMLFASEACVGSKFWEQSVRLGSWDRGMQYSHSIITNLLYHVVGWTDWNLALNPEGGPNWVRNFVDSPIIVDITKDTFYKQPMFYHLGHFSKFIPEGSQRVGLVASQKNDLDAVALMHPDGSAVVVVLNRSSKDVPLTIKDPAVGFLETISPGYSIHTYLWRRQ
How it was run: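 Compounds titrated from 0.6 nM upwards against 0.2 nM enzyme in pH 5.9 citric acid/KH2PO4, taurocholate, tween-20; blue fluorogenic substrate 80 uM, 40 min room temperature, stopped and read Ex 365/Em 440 for AC50.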

[2] = AP1 Signaling Pathway (AID 357); details: ME-180 AP-1-bla reporter, EGF-induced, beta-lactamase ratio, 5 h; at 7.69 µM (top of the series) unless noted;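 note: ME-180 reporter cells stimulated with EGF at its EC50 level; % is set by controls: 0 for no effect and ±100 for the full control effect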
How it was run: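 First, ME-180 AP-1-bla cells were cultured overnight at 37 °C in low-serum Opti-MEM. Next, titrated compounds with EC50 EGF were incubated 5 hours. Finally, CCF4 was added for 2.5 hours and the 460/530 nm ratio recorded.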

[3] = target: Glucocorticoid receptor (Homo sapiens) (UniProt P04150); assay: GR-GFP Redistribution (AID 450;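 active = compounds whose dose series gives a full or clear partial fitted curve of increased nuclear translocation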; note: potency is the fitted concentration of half-maximal effect); details: U2OS GR-GFP nuclear translocation, laser cytometry, 2 h
Chain of Glucocorticoid receptor (Homo sapiens) (P04150 whole entry, looked up, the tested form may be a part): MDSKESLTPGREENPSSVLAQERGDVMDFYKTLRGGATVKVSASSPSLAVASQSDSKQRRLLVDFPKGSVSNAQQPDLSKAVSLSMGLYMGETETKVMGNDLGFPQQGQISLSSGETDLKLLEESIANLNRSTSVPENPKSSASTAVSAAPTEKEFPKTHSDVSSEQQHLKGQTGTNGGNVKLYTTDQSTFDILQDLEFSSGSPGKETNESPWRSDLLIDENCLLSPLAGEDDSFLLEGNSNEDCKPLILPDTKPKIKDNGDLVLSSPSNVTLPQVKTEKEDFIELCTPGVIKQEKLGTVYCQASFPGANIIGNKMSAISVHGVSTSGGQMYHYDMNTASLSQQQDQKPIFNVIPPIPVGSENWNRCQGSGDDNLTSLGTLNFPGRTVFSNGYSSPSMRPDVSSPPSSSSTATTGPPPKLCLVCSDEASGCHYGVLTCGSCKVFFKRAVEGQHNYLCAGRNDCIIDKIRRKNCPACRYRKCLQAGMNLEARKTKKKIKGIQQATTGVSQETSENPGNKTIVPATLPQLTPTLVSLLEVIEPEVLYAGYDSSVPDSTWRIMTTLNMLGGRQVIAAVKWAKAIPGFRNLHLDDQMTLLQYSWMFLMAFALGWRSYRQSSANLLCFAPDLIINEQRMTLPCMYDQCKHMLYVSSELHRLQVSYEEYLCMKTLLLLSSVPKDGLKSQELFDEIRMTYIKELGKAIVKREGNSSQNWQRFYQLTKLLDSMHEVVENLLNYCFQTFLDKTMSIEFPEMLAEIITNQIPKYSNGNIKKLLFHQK

[4] = target: Glucocorticoid receptor (Homo sapiens) (UniProt P04150); assay: GR-EFC Redistribution (AID 451; calls by dose curve; note: potency is the fitted concentration of half-maximal effect); details: CHO-K1 GR-EFC translocation, beta-gal luminescence, 2 h
How it was run: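 Translocation of GR-ED fusion to nuclear EA restores b-gal, read by luminescence after 1 h room-temperature detection. Engineered CHO-K1 biosensor cells, 1,000/well, exposed 2 h at 37 C to titrations up to 46 uM final.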

[5] = target: Mitogen-activated protein kinase 10 (Mus musculus) (UniProt Q61831); assay: JNK3 AlphaScreen Assay (AID 530); details: JNK3 lysate, c-Jun phosphorylation; series mostly up to 11.4 µM;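 note: kinase came from lysate of stimulated human HepG2 cells; signal reports phosphorylation of biotinylated GST-cJun 1-79 at Ser73 with 10 µM ATP; % is set by controls: 0 for no effect and ±100 for the full control effect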
How it was run: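 Compound titrations were preincubated 15 minutes at room temperature with substrate, antibody and pre-activated JNK3-containing HepG2 lysate. Reactions were started with 10 uM ATP and stopped with EDTA-containing bead buffer for AlphaScreen detection.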

[6] = target: 3',5'-cyclic-AMP phosphodiesterase 4B (Homo sapiens) (UniProt Q07343); assay: qHTS Assay for Inhibitors of PDE-IV (AID 607; active = well fitted activation curve with a large enough effect in the main read-out, with a control signal flat, not every such curve was filed as active; note: % of control where 0% means no effect); details: HEK293 ACTOne CNG channel cells, membrane potential fluorescence; series mostly up to 22.9 µM
Chain of 3',5'-cyclic-AMP phosphodiesterase 4B (Homo sapiens) (Q07343 whole entry, looked up): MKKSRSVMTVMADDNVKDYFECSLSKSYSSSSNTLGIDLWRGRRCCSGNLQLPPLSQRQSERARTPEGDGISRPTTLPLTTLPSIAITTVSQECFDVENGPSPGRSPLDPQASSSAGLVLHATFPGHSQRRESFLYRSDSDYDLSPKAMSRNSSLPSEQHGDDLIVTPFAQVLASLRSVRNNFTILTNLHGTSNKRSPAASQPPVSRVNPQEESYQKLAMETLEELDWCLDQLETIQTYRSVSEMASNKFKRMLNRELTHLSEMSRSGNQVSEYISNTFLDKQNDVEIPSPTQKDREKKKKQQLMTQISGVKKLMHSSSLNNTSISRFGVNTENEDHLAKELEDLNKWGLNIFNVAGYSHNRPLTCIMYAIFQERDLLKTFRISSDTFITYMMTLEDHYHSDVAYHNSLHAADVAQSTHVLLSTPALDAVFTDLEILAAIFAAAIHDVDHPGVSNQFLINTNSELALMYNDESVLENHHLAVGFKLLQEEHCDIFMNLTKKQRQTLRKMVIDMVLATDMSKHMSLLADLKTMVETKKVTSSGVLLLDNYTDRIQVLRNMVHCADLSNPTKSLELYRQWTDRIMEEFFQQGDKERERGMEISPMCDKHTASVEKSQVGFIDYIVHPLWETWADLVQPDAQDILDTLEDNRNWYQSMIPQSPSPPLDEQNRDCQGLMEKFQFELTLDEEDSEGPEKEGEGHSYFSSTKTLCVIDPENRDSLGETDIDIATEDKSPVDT
How it was run: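 HEK293 ACTOne cells with CNG channel (1000/well), endogenous PDE4; membrane potential dye, compounds up to 22.9 uM final. Fluorescence Ex 535/Em 590; RO 20-1724 (100 uM final) as reference.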

[7] = target: Cytochrome P450 3A4 (Homo sapiens) (UniProt P08684); assay: qHTS Assay for Inhibitors and Substrates of Cytochrome P450 3A4 (AID 884; active = well fitted curve in the direction sought with a large enough effect; an effect the other way counts as inactive or inconclusive; note: potency is the fitted concentration of half-maximal effect; nearly all actives have a fitted effect of over 50% in size); details: recombinant CYP3A4, Luciferin-PPXE luminescence; series mostly up to 57.1 µM
Chain of Cytochrome P450 3A4 (Homo sapiens) (P08684 whole entry, looked up): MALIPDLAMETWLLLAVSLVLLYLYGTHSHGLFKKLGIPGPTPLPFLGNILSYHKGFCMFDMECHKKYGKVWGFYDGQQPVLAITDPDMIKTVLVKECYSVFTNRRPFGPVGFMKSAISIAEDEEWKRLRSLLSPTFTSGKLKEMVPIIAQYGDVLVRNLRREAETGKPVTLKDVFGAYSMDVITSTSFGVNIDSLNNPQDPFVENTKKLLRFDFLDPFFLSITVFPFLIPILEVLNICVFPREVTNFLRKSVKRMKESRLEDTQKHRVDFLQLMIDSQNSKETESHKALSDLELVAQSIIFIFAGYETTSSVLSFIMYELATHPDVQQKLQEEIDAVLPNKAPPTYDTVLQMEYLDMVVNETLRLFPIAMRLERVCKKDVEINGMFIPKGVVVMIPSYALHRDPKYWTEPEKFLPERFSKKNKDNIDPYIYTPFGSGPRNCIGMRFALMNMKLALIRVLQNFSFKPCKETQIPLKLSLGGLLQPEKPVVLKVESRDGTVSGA
How it was run: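 20 nM human CYP3A4 with 25 uM Luciferin-PPXE (at KM) in 200 mM KPO4, preincubated 10 min with compound; NADPH regeneration started a 60 min RT reaction. Luciferin detected by luminescence, normalized to 57 uM ketoconazole as full inhibition.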

[8] = target: Cytochrome P450 3A4 (Homo sapiens) (UniProt P08684); assay: qHTS Assay for Activators of Cytochrome P450 3A4 (AID 885; active = well fitted curve in the direction sought with a large enough effect; an effect the other way counts as inactive or inconclusive; note: nearly all actives have a fitted effect of over 65% in size); details: recombinant CYP3A4, Luciferin-PPXE luminescence, 60 min; series mostly up to 11.4 µM
How it was run: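 Human CYP3A4 (20 nM) with Luciferin-PPXE at 25 uM (its KM) in 200 mM KPO4; 10 min compound preincubation, then NADPH regeneration and 60 min reaction at RT. Luciferin read by luminescence; normalized to 57 uM ketoconazole full inhibition.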

[9] = qHTS Assay for Identification of Small Molecule Agonists for Hypoxia Response Element Signaling Pathway (AID 914; active = well fitted activation curve with a large enough effect in the signal ratio, with a control signal flat, not every such curve was filed as active; the % refers to the signal ratio; note: % of control where 0% means no effect); details: ME-180 HRE-bla reporter, beta-lactamase ratio, CoCl2, 17 h; activation: active compounds read high
How it was run: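 Reporter activity (beta-lactamase, CCF4 460nm/530nm ratio) in HRE-bla ME-180 cells is recorded after 17 h compound exposure with EC50 CoCl2 at 37 degrees Celsius. AC50 values come from titration data.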

[10] = Stat Signaling Pathway (AID 446); details: ME-180 SIE beta-lactamase reporter, IL-6 stimulated, 5 h; at 7.69 µM (top of the series) unless noted;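 note: ME-180 cervical cancer cells given 40 pM IL-6 alongside compound; SIE-controlled beta-lactamase reporter measured as 460/530 nm FRET emission ratio; % is set by controls: 0 for no effect and ±100 for the full control effect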
How it was run: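 ME-180 cells carrying a SIE-driven beta-lactamase reporter are stimulated with 40 pM IL-6 for 5 h at 37C in the presence of compound. The 460/530 nm FRET substrate ratio is read after 2.5 h at RT. Data are normalised to 300 pM IL-6 and to 125 nM JAK inhibitor controls.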

[11] = target: Cytochrome P450 2D6 (Homo sapiens) (UniProt P10635); assay: qHTS Assay for Inhibitors and Substrates of Cytochrome P450 2D6 (AID 891; active = well fitted curve in the direction sought with a large enough effect; an effect the other way counts as inactive or inconclusive; note: potency is the fitted concentration of half-maximal effect; nearly all actives have a fitted effect of over 60% in size); details: recombinant CYP2D6, luciferin-ME EGE luminescence; series mostly up to 11.4 µM
Chain of Cytochrome P450 2D6 (Homo sapiens) (P10635 whole entry, looked up): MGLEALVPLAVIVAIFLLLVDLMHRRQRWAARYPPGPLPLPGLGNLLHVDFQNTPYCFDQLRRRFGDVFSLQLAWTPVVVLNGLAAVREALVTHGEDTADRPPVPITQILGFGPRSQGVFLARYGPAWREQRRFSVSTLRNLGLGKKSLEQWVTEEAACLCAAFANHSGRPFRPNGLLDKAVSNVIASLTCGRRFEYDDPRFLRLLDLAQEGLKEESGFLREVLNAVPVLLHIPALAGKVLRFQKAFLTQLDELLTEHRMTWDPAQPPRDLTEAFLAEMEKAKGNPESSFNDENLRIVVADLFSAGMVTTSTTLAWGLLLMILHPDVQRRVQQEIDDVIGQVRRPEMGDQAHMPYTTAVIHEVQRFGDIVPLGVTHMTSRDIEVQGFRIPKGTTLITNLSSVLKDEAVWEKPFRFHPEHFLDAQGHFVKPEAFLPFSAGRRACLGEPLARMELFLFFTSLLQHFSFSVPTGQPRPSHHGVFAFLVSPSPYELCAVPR
How it was run: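 Human CYP2D6 (5 nM) with 30 uM Luciferin-ME EGE (at Km) in 100 mM KPO4, compound preincubated 10 min, then NADPH regeneration system for 60 min at room temperature. Luciferin read by luminescence; normalized to 1.43 uM quinidine.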

Compound | Potency [1] | activity change, negative = inhibition [2] | Potency [3] | Potency [4] | Potency [5] | Potency [6] | Potency [7] | Potency [8] | activation [9] | activity, negative = inhibition [10] | Potency [11]
CN(C)Cc1cc(C(F)(F)F)ccc1C(O)(c1ccccc1)c1ccccc1 | > 11.4 µM (inactive) | 19.8% (inactive) | > 46 µM (inactive) | > 9.22 µM (inactive) | inactive | inactive | 0.794 µM (active) | inactive | 25.7% (inactive) | – | –
C[N@@+]1(Cc2ccc(Cl)c(Cl)c2)CCC[C@@H]1c1ccc[n+](Cc2ccc(Cl)c(Cl)c2)c1 | > 11.4 µM (inactive) | -3.2% (inactive) | > 46 µM (inactive) | > 9.22 µM (inactive) | inactive | inactive | – | – | – | -0.293% (inactive) | 3.16 µM (active)

Reference: PubChem BioAssay (NCATS)
